Screens (PubChem)
An excerpt weighted towards active compounds, which were near 21% of everything screened.
CHX counter – affects cycloheximide protein synthesis inhibition readout, counter-screen; actives 12% (n = 300,000); cell reporter, cycloheximide protein synthesis inhibition counterscreen; max response, %; AID 2314; in the data active = max response mostly above about 13%, no sharp cut-off; inactive = mostly below about 14%; note: read at 38.3 µM for the half of the compounds with a filed dose; 0% is about no effect
Sm TGR block – inhibitors of Schistosoma mansoni thioredoxin glutathione reductase; AID 485364; Potency, µM (doses to about 114 µM), for inactives: at the highest dose activity change, negative = inhibition, hits mostly inhibitors; actives 3% (n = 360,000); Q962Y6; purified TGR, DTNB reduction, TNB absorbance 405 nm; note: potency is the fitted concentration of half-maximal effect; % is set by controls: 0 for no effect and ±100 for the full control effect; nearly all actives have a fitted effect of over 60% in size
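Kinetic colorimetric format: TGR-catalysed, NADPH-driven DTNB reduction monitored via TNB absorbance. Enzyme dispensed at 20 nM; compound exposure 15 min at room temperature before reaction start.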
Pf growth 96h – P. falciparum growth inhibition at 96 hour, primary screen for plastid delayed-death inhibitors | P. falciparum luciferase reporter growth, 96 h | Potency, µM (top dose mostly 28.7 µM), without a hit: at the highest dose activity change, negative = inhibition, usual class: inhibitors | actives 6.9% (n = 320,000) | AID 504834; note: potency is the fitted concentration of half-maximal effect; % is set by controls: 0 for no effect and ±100 for the full control effect
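Delayed-death screen, second-generation endpoint: infected erythrocytes, 2% hematocrit, 0.05% parasitemia final; 96 hours at 37 C, 5% CO2; luciferase detection reagent; luminescence decrease equals reduced growth.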
Pf growth 48h – P. falciparum growth inhibition at 48 hours (one generation). P. falciparum luciferase growth in erythrocytes, 48 h. Potency, µM (highest dose often 28.7 µM), inactives show at the top dose activity change, negative = inhibition, usual class: inhibitors. actives 5.9% (n = 310,000). AID 504832; note: potency is the fitted concentration of half-maximal effect; % is set by controls: 0 for no effect and ±100 for the full control effect
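Parasite viability was followed by luminescence of a genomically integrated firefly luciferase. Cultures held 0.1% parasitemia at 2% hematocrit (final), incubated under 5% CO2 at 37 C.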
NS1 function inh – influenza NS1 inhibition. Potency, µM (series often up to 46.1 µM), inactives show at the highest dose activity, positive = more growth. actives 0.4% (n = 270,000); calls by dose curve; note: potency is the fitted concentration of half-maximal effect; actives are rising curves; nearly all actives have a fitted effect of over 50% in size
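Recovery from NS1-induced slow growth read by OD600 in budding yeast switched to galactose assay medium (pH 6.0, -URA) at 1:100 dilution. Compound 23 nl per well; the matching strain lacking NS1 serves as control.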
Shiga toxin inh – blocks Shiga toxin action in Vero cells; Vero cells, Shiga toxin protein synthesis inhibition reporter; actives 9.2% (n = 290,000); inhibition, % at 38.7 µM; in the data active = inhibition mostly above about 28%, no sharp cut-off; inactive = mostly below about 43%; note: 0% is about no effect
Starred values were filed as active, the others as inactive; ? = inconclusive; / = not tested or not shown; [ ] = remark or other dose. Unless noted, calls come from the whole dose curve; as a rule, active = well fitted curve in the direction sought with a large enough effect; inconclusive = small, poorly fitted or top-dose-only effect, or another doubt; inactive = no such curve, though single readings can be large; an effect the other way counts as inactive or inconclusive.

SMILES | CHX counter | Sm TGR block | Pf growth 96h | Pf growth 48h | NS1 function inh | Shiga toxin inh
COc1ccc(NC(=O)C2CCCN(c3c4c(nc5ncnn35)CCC4)C2)cc1 (stereo unspecified) | 5.4 | 1.5% | 11.7µM* | -19.7% | -1.6% | 7.1
CC1=CC(=C(C#N)c2nc3ccccc3s2)C=C(C)N1Cc1ccco1 | -3.3 | 1.0% | / | 3.29µM* | -2.9% | 14.1
COc1ccc(/C(C)=N/Nc2nc3ccccc3n3cnnc23)cc1OC | 19.1* | -14.2% | ? | ? | -1.9% | 40.2*
Cn1c(=O)[nH]c(=O)c2c1nc(CN1CCN(c3cccc(Cl)c3)CC1)n2CCc1ccccc1 | -1.5 | -25.0% | 0.6% | ? | 5.0% | -7.3
O=C(CNC(=O)C(c1ccccc1)c1ccccc1)N/N=C/c1cccnc1 | -1.3 | -1.5% | ? | ? | 3.9% | 4.1
CCCN(CCC)S(=O)(=O)c1ccc(NC(=O)c2cc(C(=O)OC)cc([N+](=O)[O-])c2)cc1 | -2.8 | 16.5% | 1.85µM* | ? | 3.0% | -11.3
CC1(C)N=C(N)N=C(N)N1c1cccc(CN)c1 | -1.9 | 5.3% | 0.928µM* | 0.828µM* | 2.1% | 20.8
O=C(Nc1ccccc1O)c1ccc(Cl)cc1 | 42.0* | -4.6% | ? | 5.86µM* | -70.2% | 95.4*
COc1ccc(C(=O)CCN2CCN(c3ccccc3OC)CC2)cc1 | 3.7 | 0.562µM* | ? | 16.8% | / | 6.2
O=C(C1CCC(=O)N(C2CC2)C1)N1CCC(Oc2cccc(C(F)(F)F)c2)CC1 (stereo unspecified) | 24.0* | -0.1% | 37.0% | ? | -4.9% | 16.9
O=C(Cc1ccc(O)cc1)NC1CCCCCC1 | 42.1* | -1.0% | 142.3% | 65.0% | -2.1% | 68.9*
CCOC(=O)COc1cc(-n2c(=S)[nH]c3ccccc3c2=O)c(Cl)cc1Cl | -6.5 | 0.4% | -0.7% | ? | / | 7.0
Cc1nccc(-c2ccc3c(c2)OCO3)n1 | 13.5 | -3.5% | 45.4% | ? | / | 13.5
Cc1cc(Br)ccc1OCC(=O)NC1CCCC1 | 35.2* | -29.8% | -26.7% | 10.0% | -14.4% | 51.6*
CC(C)(Oc1ccc(Cl)cc1)C(=O)NNC(=O)c1ccc(Br)o1 | 15.0* | -18.4% | -17.4% | -2.4% | -2.2% | 2.1
Cc1cc(NC(=O)c2ccc(Cl)cc2)n(-c2ccccc2)n1 | -3.0 | 33.6% | 4.5% | 2.4% | -4.2% | -5.6
CCc1ccc(NC(=O)CSc2nnc(Cc3cccn3C)n2-c2ccc(OC)cc2)cc1 | -1.6 | 12.7% | 8.28µM* | ? | -36.8% | -2.3
CCOC(=O)C(NC(=O)c1ccc(F)cc1)(Nc1sc2c(c1C(N)=O)CCC2)C(F)(F)F (stereo unspecified) | -1.9 | ? | ? | ? | -9.2% | 14.2
CCn1cc(C(=O)OCC(=O)Nc2cc(Cl)ccc2C)c(=O)c2ccc(C)nc21 | / | 10.0% | / | / | / | /
CCCCCOc1ccc(C(=O)CCC(=O)N2CCCC2)cc1 | 22.0* | -4.1% | ? | ? | -11.0% | 51.4*
CO/N=C/c1ccc(N2CCOCC2)c([N+](=O)[O-])c1 | 18.7 | -0.5% | 49.5% | 14.0% | / | 4.2
C#CCOCCOCCOCCNc1nc(N2CCN(C(=O)CCCCCCCCCCNC(=O)[C@@H](CCSC)n3cc(CCO)nn3)CC2)nc(N2CCN(C(=O)CCCCCCCCCCNC(=O)[C@H](CCC(=O)O)n3cc(CCCCCN)nn3)CC2)n1 | / | -1.0% | 10.4µM* | 5.22µM* | / | /
COc1ccccc1CC(=O)Nc1cc2oc3ccccc3c2cc1OC | 24.9* | 12.2% | ? | ? | -0.1% | 20.5
O=C(NC1CCS(=O)(=O)C1)c1sc2ccccc2c1Cl (stereo unspecified) | 22.4 | 3.1% | -26.6% | -39.7% | / | 21.8
CC(=O)Nc1ccc(N2CCCC2)cc1 | -1.4 | 35.5µM* | / | ? | 3.5% | -11.9
SMILES | CHX counter | Sm TGR block | Pf growth 96h | Pf growth 48h | NS1 function inh | Shiga toxin inh
O=C(CSc1ccc(Cl)cc1)NC1CCCC1 | 35.4* | 0.6% | 68.7% | 56.5% | -8.7% | 72.5*
CC1(OC(=O)CCc2ccccc2)C(=O)C=C2C=C(c3ccsc3)OC=C2C1=O (stereo unspecified) | -4.6 | ? | 43.2% | 36.1% | 1.26µM* | -7.1
O=C(CCN1C(=O)C2CC=C(Cl)CC2C1=O)NCc1ccccc1 (stereo unspecified) | 1.4 | -0.1% | -29.5% | 2.2% | 2.0%[9.22 µM] | -0.7
O=C(Nc1cccs1)Nc1ccccc1Cl | 75.3* | -18.4% | ? | / | -95.0% | 77.8*
Fc1ccccc1CNc1nc(-c2cccnc2)nc2ccccc12 | -8.9 | 0.6% | 5.22µM* | 11.7µM* | -68.4% | -6.7
COc1cc(C2c3[nH]c4ccccc4c3C[C@@H]3C(=O)N(Cc4ccco4)CC(=O)N23)cc(OC)c1OC (stereo partly specified) | -5.2 | -4.3% | 3.7µM* | 2.33µM* | 8.8% | -2.4
O=C(NCc1ccc(Cl)c(Cl)c1)c1ccco1 | -1.6 | 0.0% | 66.8% | -9.9% | -13.0% | 16.1
O=C1CC(Sc2cccs2)C(=O)N1c1ccccc1 (stereo unspecified) | -3.0 | 6.31µM* | 0.0% | -18.9% | -63.1% | -2.6
O=C(CSc1nnc(Nc2ccccc2F)s1)NC1CC1 | / | -6.5% | -37.7% | 73.7% | / | /
COc1cc(CNc2cccc(F)c2)cc(Br)c1O | 8.9 | 12.6µM* | ? | ? | 3.5% | 12.6
COc1ccc2nc(/C=N/NC(=O)CCCCCNC(=O)OC(C)(C)C)ccc2c1 | 40.7* | 16.1% | ? | ? | -5.8% | 138.2
CCC/C(=N/NC(=O)c1csc(C)c1C)c1ccc(Cl)s1 | 36.4 | -11.0% | / | 33.0% | 6.4% | 91.9*
CC(c1ccccc1)n1c(N2CCNCC2)nc2c1c(=O)[nH]c(=O)n2C (stereo unspecified) | -1.1 | ? | 11.6% | 8.28µM* | 2.6% | 15.1
Cc1ccc2sc(N(CCCN(C)C)C(=O)c3ccc(S(=O)(=O)N(C)C)cc3)nc2c1C | -9.7 | 12.4% | ? | ? | / | 11.3
C/C(=N\NC(=O)c1ccc(F)cc1)c1cccc(NC(=O)c2ccco2)c1 | 14.1 | -14.3% | ? | 43.3% | -59.5% | 63.8
O=c1ccnc(Sc2ncccc2[N+](=O)[O-])[nH]1 | 0.1 | -6.1% | -16.5% | -6.4% | -3.0% | -9.5
O=C(Nc1ccccc1)c1ccc(NCCN2CCOCC2)c(S(=O)(=O)N2CCOCC2)c1 | -2.4 | 4.3% | / | -16.0% | -20.1% | -7.8
Cc1cccc(OCC(=O)Nc2ccc(S(=O)(=O)N3CCCC3)cc2)c1 | -3.0 | -0.3% | 36.2% | ? | -8.5% | -4.6
Cc1[nH]n(-c2ccccc2)c(=O)c1/C=N/c1ccccn1 | 1.3 | -0.9% | 11.5% | 5.8% | -4.4% | 5.6
CCCCCCCCn1c(N2CCN(c3cccc(Cl)c3)CC2)nc2c1c(=O)[nH]c(=O)n2C | 2.5 | -13.3% | -5.5% | / | -2.2% | 11.2
O=P(c1ccccc1)(c1ccccc1)c1ccc(O)cc1 | -1.9 | -9.9% | 10.4% | -7.1% | 2.3% | -9.7
COC(=O)c1cc(OC)c(OC)cc1NC(=O)c1csc(C)c1 | -3.3 | -3.2% | ? | 10.4µM* | 20.2% | -16.5
CN1CCc2c(sc3nc(SCC(=O)N4CCOCC4)nc(N)c23)C1 | -7.9 | -25.3% | 4.6% | ? | ? | 19.8
COc1ccc(OCc2cc(C(=O)N3CCCC(OC)C3)no2)c2ccccc12 (stereo unspecified) | 50.4* | -11.8% | 17.5% | ? | -33.1% | 92.4*
CCc1ccc(-c2nn(CC(=O)NC3CCCCC3)c3c2cnc2ccc(F)cc23)cc1 | / | -9.7% | / | / | / | /
